Assay results taken from PubChem BioAssay AID1159580 (chemical genetic matrix, 2015).
Values joined by “and” are separate entries in the source; they are usually repeats but may differ in a detail not shown here. Equal entries are not always repeated. Hit rate of the full screen: of about 5,500 compounds, about 2,000 (36%) were called active. Roughly 18% stayed inconclusive and do not appear here. No stated cut-off is given here; in the data, active means normalized growth mostly below about 0.91 (no sharp cut-off); inconclusive means no clear call, values can overlap the other calls; inactive means mostly above about 0.92. The list shows a part of the results.

Assay: chemical genetic growth profiling, strain panel (AID 1159580);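 further: tested at 20 µM; growth read once vehicle control cultures reached saturation at 30 °C; 1 = growth at the plate median or of vehicle wells; lower values mean less growth of the strain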
Conditions: S. cerevisiae deletion strains, growth OD

Measured: normalized growth

COc1cc(CNC(=O)CCCC/C=C/C(C)C)ccc1O
inactive: locus YAL013W, strain DEP1, hits give low values 1.01 | locus YAL021C, strain ccr4, hits give low values 0.971 | locus YAL026C, strain drs2, hits give low values 0.994 | locus YAL030W, strain snc1, hits give low values 0.987 | locus YBL061C, strain skt5, hits give low values 0.99 | locus YBR009C, strain hhf1, hits give low values 0.951 | locus YBR021W, strain FUR4, hits give low values 0.978 | locus YBR023C, strain chs3, hits give low values 0.975 | locus YBR171W, strain sec66, hits give low values 0.979 | locus YBR229C, strain ROT2, hits give low values 0.994 | locus YBR231C, strain swc5, hits give low values 0.981 | locus YBR279W, strain paf1, hits give low values 0.983 | locus YCL011C, strain gbp2, hits give low values 0.979 | locus YCL016C, strain dcc1, hits give low values 0.989 | locus YCL029C, strain bik1, hits give low values 0.988 | locus YCL069W, strain vba3, hits give low values 0.992 | locus YCR088W, strain abp1, hits give low values 0.964 | locus YDL005C, strain med2, hits give low values 0.965 | locus YDL035C, strain GPR1, hits give low values 0.972 | locus YDL040C, strain nat1, hits give low values 0.997 | locus YDL074C, strain BRE1, hits give low values 0.979 | locus YDL101C, strain DUN1, hits give low values 1.01 | locus YDL134C, strain PPH21, hits give low values 1 | locus YDL185W, strain tfp1, hits give low values 0.986 | locus YDL192W, strain arf1, hits give low values 0.989 | locus YDR001C, strain nth1, hits give low values 0.997 | locus YDR069C, strain doa4, hits give low values 0.981 | locus YDR101C, strain arx1, hits give low values 0.969 | locus YDR137W, strain rgp1, hits give low values 0.997 | locus YDR159W, strain sac3, hits give low values 0.999 | locus YDR162C, strain NBP2, hits give low values 1.04 | locus YDR195W, strain ref2 0.959 | locus YDR297W, strain sur2, hits give low values 0.973 | locus YDR318W, strain mcm21, hits give low values 1 | locus YDR334W, strain swr1, hits give low values 0.998 | locus YDR335W, strain msn5, hits give low values 0.968 | locus YDR388W, hits give low values 0.99 | locus YDR392W, strain spt3, hits give low values 0.956 | locus YDR502C, strain sam2, hits give low values 0.961 | locus YEL003W, strain gim4, hits give low values 0.984 | locus YEL037C, strain rad23, hits give low values 0.99 | locus YEL061C, strain CIN8 (second series), hits give low values 0.983 | locus YEL061C, strain CIN8, hits give low values 1.01 | locus YER015W, strain faa2, hits give low values 1 | locus YER016W, strain bim1, hits give low values 1.01 | locus YER110C, hits give low values 0.969 | locus YER111C, strain swi4, hits give low values 0.991 | locus YER155C, strain BEM2 (second series), hits give low values 0.953 | locus YER155C, strain BEM2, hits give low values 0.994 | locus YER167W, strain BCK2, hits give low values 1.01 | locus YFR010W, strain ubp6, hits give low values 0.973 | locus YGL078C, strain dbp3, hits give low values 0.974 | locus YGL086W, strain mad1, hits give low values 0.996 | locus YGL167C, strain pmr1, hits give low values 0.988 | locus YGL173C, strain kem1, hits give low values 0.978 | locus YGL227W, strain vid30, hits give low values 0.975 | locus YGL240W, strain doc1, hits give low values 0.975 | locus YGL248W, strain PDE1, hits give low values 1.02 | locus YGL253W, strain hxk2, hits give low values 0.987 | locus YGR135W, strain pre9, hits give low values 0.991 | locus YGR252W, strain gcn5, hits give low values 0.898 | locus YHR013C, strain ard1, hits give low values 0.999 | locus YHR027C, strain rpn1, hits give low values 0.984 | locus YHR030C, strain SLT2, hits give low values 1.02 and 0.997 | locus YHR079C, strain IRE1 (second series), hits give low values 1 | locus YHR079C, strain IRE1, hits give low values 0.989 | locus YHR094C, strain hxt1, hits give low values 0.981 | locus YHR129C, strain ARP1, hits give low values 1.02 | locus YHR142W, strain chs7, hits give low values 0.998 | locus YHR200W, strain rpn10, hits give low values 1.01 | locus YIL066C, strain RNR3, hits give low values 1.01 | locus YIL073C, strain SPO22, hits give low values 0.972 | locus YIL125W, strain kgd1, hits give low values 0.993 | locus YIR030C, strain dcg1, hits give low values 0.986 | locus YJL092W, strain hpr5, hits give low values 0.99 | locus YJL095W, strain BCK1 (second series), hits give low values 0.986 | locus YJL095W, strain BCK1, hits give low values 1.05 and 0.999 | locus YJL115W, strain asf1, hits give low values 0.979 | locus YJL129C, strain trk1, hits give low values 0.955 | locus YJL134W, strain LCB3, hits give low values 1.01 | locus YJL154C, strain vps35, hits give low values 0.98 | locus YJL164C, strain tpk1, hits give low values 0.994 | locus YJL166W, strain qcr8, hits give low values 0.973 | locus YJL168C, strain set2, hits give low values 0.981 | locus YJL187C, strain SWE1 (second series), hits give low values 1.01 | locus YJL187C, strain SWE1, hits give low values 0.994
